Compound activity (PubChem)
Cav32 inh: human Cav3.2 channel inhibition, primary screen. Cav3.2-expressing cells, Fluo-4 calcium fluorescence FDSS; hits give low values. B-score at 10 µM. 100,000 compounds, 4% hits. AID 449739;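 active = single-dose well whose peak fluorescence ratio is a statistical outlier from its plate by either plate-standardised score or position-corrected B-score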
CYP2C9 act: activators of human CYP2C9; P11712; 96,000 compounds, 1.4% hits; AID 1024; activation factor at 5 µM; recombinant CYP2C9, luciferin-H conversion, luminescence; hits give high values; factor 1 = untreated enzyme, 0 = blocked;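 active = activation factor of 2 or more for CYP2C9 at a 5 µM dose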;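 note: 0 = sulfaphenazole-blocked wells and 1 = vehicle-only wells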
Target sequence (P11712 whole entry, looked up): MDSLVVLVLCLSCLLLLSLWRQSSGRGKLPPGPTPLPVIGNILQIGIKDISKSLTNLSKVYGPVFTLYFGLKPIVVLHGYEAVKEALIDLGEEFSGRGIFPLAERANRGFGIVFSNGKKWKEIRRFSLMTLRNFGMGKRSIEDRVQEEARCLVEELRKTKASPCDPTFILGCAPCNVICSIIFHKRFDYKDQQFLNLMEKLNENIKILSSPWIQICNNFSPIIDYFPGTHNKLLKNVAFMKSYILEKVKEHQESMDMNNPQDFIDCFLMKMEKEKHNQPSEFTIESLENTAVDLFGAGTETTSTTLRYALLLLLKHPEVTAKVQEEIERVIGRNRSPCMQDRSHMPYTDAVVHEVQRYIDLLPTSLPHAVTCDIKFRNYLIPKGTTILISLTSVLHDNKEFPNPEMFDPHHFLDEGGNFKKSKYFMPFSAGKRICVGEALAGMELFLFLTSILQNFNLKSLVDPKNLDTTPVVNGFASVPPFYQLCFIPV
CYP2C19 act: activators of human cytochrome P450 2C19. 96,000 tested, under 10 active. AID 1025. activation factor at 5 µM. recombinant CYP2C19, luciferin-H EGE luminescence; hits give high values; 0 = fully inhibited enzyme, 1 = untreated enzyme. P33261;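 active = activation factor of at least 2 at 5 µM in the primary screen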;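 note: 0 = wells with 2.5 mM tranylcypromine and 1 = vehicle-only wells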
Pyk2 oligo antag: blocks oligomerization of human Pyk2 in cells. AID 1347419. z-score (the deposit names both 25 µM and 10 µM). 99,000 compounds, 0.83% hits. Q293 cells, Pyk2 FERM NanoBiT luminescence; hits give low values. Q14289;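 active = Z-score of -3 or lower, scaled per plate to the spread of control and sample wells; inactive = z-score above -3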;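 note: negative z-score means lost luminescence so less FERM oligomerization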
CYP2C9 inh: inhibitors of human CYP2C9 | CYP2C9 Supersomes, luciferin-H conversion, luminescence | inhibition, % at 5 µM | 96,000 compounds, 20% hits | AID 777;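 active = blocking of liver enzyme CYP2C9 beyond about 50% at 5 µM, limit read from the data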
CYP2C19 inh: inhibitors of human CYP2C19; AID 778; inhibition, % at 5 µM; P33261; 96,000 compounds, 21% hits; CYP2C19 Supersomes, luciferin-H EGE luminescence, 30 min;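 active = CYP2C19 inhibition above a set limit at 5 µM in the primary screen, cut at about 50% in these data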;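 note: plate controls were negative control wells for no effect and 2.5 mM tranylcypromine positive control for full effect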
An asterisk follows results filed as active; / = no result given. In the library only some 27% were active in any assay of this set; here they are far more common.

SMILES	Cav32 inh	CYP2C9 act	CYP2C19 act	Pyk2 oligo antag	CYP2C9 inh	CYP2C19 inh
COC(=O)C1=C(C(=O)OC)[C@@H]2N(C)c3ccccc3[C@@]23C[C@@H](CO)N(C(=O)NCCBr)C3=N1	-3.7	/	/	/	/	/
Cc1nn(-c2ccccc2)c(OC(=O)c2cccs2)c1S(=O)(=O)c1ccccc1	-2.2	0.2	0.4	0.44	80*	62*
COc1ccc(-c2coc3cc4oc(=O)cc(C)c4cc23)cc1F	-0.96	0.9	0.4	-0.45	11	58*
COc1ccc(OC)c(-n2c(=S)[nH]c3cc(C(=O)NCCCN4CCCC4=O)ccc3c2=O)c1	/	0.9	1	/	10	-1
CCOC(=O)c1sc(=S)n(C)c1NC(=O)c1ccccc1C	/	/	/	-0.52	/	/
CC/C=C/C(=O)N1CC2(CC(c3cccc(NC(=O)COc4ccc(Cl)cc4)c3)=NO2)C[C@H]1C(N)=O (some centres not stated)	0.046	/	/	/	/	/
COc1ccc(OCCOC(=O)c2cccc(-n3cnnn3)c2)cc1	0.063	0.4	0.3	-0.57	58*	66*
CCn1c(SCC(=O)N2CCCCC2C)nc2ccsc2c1=O (configuration not stated)	0.77	0.7	0.9	-1	28	12
CCn1c(COc2cccc3ccccc23)nnc1SCC(N)=O	-0.09	1.7	1.1	0.87	-75	-7
Cc1cc(C)c(S(=O)(=O)Nc2nnc(C)s2)c(C)c1	0.13	0.1	1	0.68	86*	-2
Cc1ccnc(NCn2nnc3ccccc32)c1	-0.47	1	1.1	0.05	-3	-6
Cc1c(N2C(=O)/C(=C\c3cccc4ccccc34)SC2=S)c(=O)n(-c2ccccc2)n1C	1.2	0.8	0.3	-0.39	25	71*
O=C(/C=C/c1ccccc1)N/C(=C/c1ccccc1)C(=O)N1CCCCC1	-5.6*	0.9	1.1	-0.89	14	-12
Nc1nnc(SCCOc2cccc(Br)c2)s1	-2.1	0.5	0.1	-1.4	46	92*
Cc1ccccc1C(=O)NC1CCN(C(=O)N2CCOCC2)CC1	-0.37	/	/	0.04	/	/
O=C(c1ccc2ccccc2n1)N1CCN(c2ccccc2O)CC1	0.71	0.6	0.4	-0.79	41	58*
Cc1ccc(S(=O)(=O)/N=S(\C)CC2CC2(Cl)Cl)cc1 (configuration not stated)	0.35	1.6	0.4	0.34	-60	58*
C#CCNC(=O)C1=C[C@H](C)[C@@H](CCCO)[C@H](OCC)O1	0.067	/	/	/	/	/
COc1ccc(CC(=O)Nc2cccc(-c3nnc(-c4ccc(C)cc4)o3)c2)cc1OC	-0.7	/	/	-2.5	/	/
COc1cc(CCCN2C(N)=NC[C@@H]2Cc2ccc(O)cc2)cc(OC)c1OC	0.048	/	/	/	/	/
CCc1cccc2c(C#N)cn(CC(=O)NCc3ccco3)c12	-2	0.9	0.5	0.22	14	51*
COCCn1c(C)cc(C(=O)CSc2nc(C)nc3sc4c(c23)CCC4)c1C	0.0025	/	/	0.33	/	/
O=C1Nc2cc(Cl)ccc2C1(N1CCNCC1)C(F)(F)F (configuration not stated)	0.41	0.9	1.1	0.14	12	-8
O=C(CN1C(=O)c2ccccc2C1=O)Nc1ccccc1C(=O)NC1CCCCC1	1.1	0.3	1	0.57	65*	-4
Cc1ccc2[nH]c(-c3ccccc3)c(CN3CCOCC3)c(=O)c2c1	0.0011	1.2	1	0.85	-16	2
SMILES	Cav32 inh	CYP2C9 act	CYP2C19 act	Pyk2 oligo antag	CYP2C9 inh	CYP2C19 inh
CC(=O)NCCOC(=O)Nc1ccncc1	0.093	0.4	0.8	0.39	62*	22
CCOC(=O)c1sc(NS(=O)(=O)c2ccc(NC(C)=O)cc2)nc1C	0.79	0.6	0.8	0.99	45	15
O=C1CCC(=O)N(O)CCCCCNC(=O)CCC(=O)N(O)CCCCNC(=O)CCC(=O)N(O)CCCCCN1	-0.17	/	/	/	/	/
CC(C)(C)c1ccc(C(=O)C=[N+]=[N-])cc1	0.21	1.2	1.2	0.28	-22	-23
COc1ccc(CNC(=O)c2ccc(Br)o2)cc1	-0.053	/	/	/	/	/
O=C(NCc1nc2ccccc2[nH]1)C1=C[C@H](c2coc3ccccc3c2=O)C[C@H](OCCCCO)O1	-0.014	/	/	/	/	/
Cc1cc(C)n2nc(SC3CCCCN(C(=O)c4ccc(F)cc4)C3=O)nc2n1 (configuration not stated)	0.11	0.9	1	-0.09	8	-2
O=C(NC(c1ccccc1)c1c(O)ccc2ccccc12)c1ccccc1Cl (configuration not stated)	0.33	0.1	0.2	-3.3*	93*	76*
Oc1c(Cl)cc(Cl)cc1C(C#Cc1ccccc1)N1CCOCC1 (configuration not stated)	-0.2	0.3	0.8	-0.02	67*	24
Cc1cc(C)nc(Nc2nc(=O)c3ccccc3s2)n1	-0.6	0.9	1	1	11	0
CC(C)COc1nc2ccccc2nc1C(C#N)C(=O)NC1CCCCC1 (configuration not stated)	-1.2	0.9	1	-0.29	14	-2
CC(C)(C)n1nnnc1C(c1ccc(C(F)(F)F)cc1)N(Cc1ccccc1)Cc1ccco1 (configuration not stated)	/	0.9	0.7	-0.19	5	34
Cc1ccc(N2C(=O)CSC2c2cccs2)cc1 (configuration not stated)	-0.25	0.8	0.2	-0.75	18	77*
Cc1coc(C)c1C(=O)CC1(O)C(=O)N(Cc2ccccc2)c2ccccc21 (configuration not stated)	-4.6*	0.6	0	0.24	39	98*
CCOc1cc(S(=O)(=O)NCc2ccco2)c(OCC)cc1-n1cnnn1	0.17	0.3	0.7	1.5	69*	31
O=C(Oc1ccc(-c2cn3c(n2)SCC3)cc1)c1ccccc1	0.0083	1.1	1.1	0.97	-10	-10
Cc1cc(C(F)(F)F)n(-c2nc(C(=O)N/N=C/c3ccc(F)cc3)cs2)n1	-1.2	0.4	0.8	-0.73	55*	19
Cc1nc2ccccc2n1CCC(=O)O	-0.12	1	1	0.33	-2	-4
O=C(NCCN1CCOCC1)N1CCOCC1	0.12	0.7	0.6	0.43	30	36
COc1ccc(C)cc1S(=O)(=O)N1CCN(S(=O)(=O)c2cc(C)ccc2OC)CC1	-0.82	0.1	0.2	-0.99	87*	75*
CSc1ccccc1NC(=O)CN(C)S(=O)(=O)c1ccc(F)cc1	0.27	3.6*	0.6	0.04	-265	41
O=C(O)Cn1nnnc1SCC(=O)Nc1ccc(OC(F)(F)F)cc1	0.28	1.1	1.2	0.15	-14	-18
